Source: PubChem (National Center for Advancing Translational Sciences (NCATS))
USP1 inh: USP1/UAF1 (human) deubiquitinase inhibition; O94782; recombinant USP1/UAF1, Ub-Rhodamine cleavage fluorescence; Potency, µM (top dose mostly 57.1 µM), actives largely listed as inhibitors; actives 0.23% (n = 390,000); AID 743255; note: nearly all actives have a fitted effect of over 60% in size
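USP1/UAF1 complex (1 nM) preincubated 15 min at room temperature with compound, then Ub-Rho substrate (150 nM final) added. Kinetic fluorescence at 480/540 nm over 6 reads at 60 s intervals; 50 mM HEPES pH 7.8, 0.5 mM EDTA, 0.1 mg/ml BSA, 1 mM TCEP, 0.01% Tween-20.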
EPAC1 agonist: EPAC1 (human) agonism. O95398. EPAC1 agonist qHTS, biochemical assay; response scale: 100% = response to 6.5 mM cAMP. Potency, µM (top dose mostly 154 µM), hits mostly activators. actives 0.073% (n = 360,000). AID 720707; note: nearly all actives have a fitted effect of over 60% in size
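Fluorescent GDP-exchange assay: 100 nM EPAC1 with 250 nM Rap1B preloaded with BODIPY-GDP and 50 uM GDP; compounds tested as concentration series, 5 min at room temperature, then read every 5 min for 30 min (ex 480/em 540 nm); normalized to 6.5 mM cAMP.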
EPAC2 antag: antagonists of human EPAC2 | Q8WZA2 | EPAC2 GEF exchange of Rap1B-BODIPY-GDP, fluorescence | Potency, µM (titrated, usually from 114 µM), usual class: inhibitors | actives 0.18% (n = 360,000) | AID 720708; note: nearly all actives have a fitted effect of over 45% in size
EPAC1 antagonist: antagonists of human EPAC1; EPAC1 GEF assay, Rap1b-BODIPY-GDP exchange fluorescence; AID 720709; actives 0.14% (n = 360,000); Potency, µM (titrated, usually from 115 µM), usual class: inhibitors; note: nearly all actives have a fitted effect of over 50% in size
VDR inhibitor: blocks the human vitamin D receptor | P11473 | actives 0.93% (n = 400,000) | VDR-SRC2-3 peptide fluorescence polarization, 2 h | Potency, µM, usual class: inhibitors
Target sequence (P11473 whole entry, looked up): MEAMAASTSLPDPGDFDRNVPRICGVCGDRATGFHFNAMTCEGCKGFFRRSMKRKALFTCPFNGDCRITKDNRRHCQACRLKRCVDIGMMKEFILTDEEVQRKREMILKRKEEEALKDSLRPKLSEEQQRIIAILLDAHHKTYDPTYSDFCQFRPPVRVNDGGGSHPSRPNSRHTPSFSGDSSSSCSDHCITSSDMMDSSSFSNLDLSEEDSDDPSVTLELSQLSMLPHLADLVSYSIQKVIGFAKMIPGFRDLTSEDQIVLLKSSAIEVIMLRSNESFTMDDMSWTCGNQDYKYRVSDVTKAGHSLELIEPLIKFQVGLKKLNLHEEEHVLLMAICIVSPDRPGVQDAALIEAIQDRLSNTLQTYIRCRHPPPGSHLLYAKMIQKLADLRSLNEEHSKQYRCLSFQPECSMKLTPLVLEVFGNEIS
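Measured by FP: displacement of SRC2-3 coactivator peptide from VDR by library compounds, following a two-hour ambient incubation.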
EPAC2 agonist: EPAC2 (human) agonism | EPAC2 activation, biochemical qHTS; response scale: 100% = 6.5 mM cAMP response | Potency, µM (top dose mostly 154 µM), most hits filed as activators | actives 0.079% (n = 360,000); note: nearly all actives have a fitted effect of over 50% in size
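Fluorescence exchange assay: 100 nM EPAC2 with 250 nM RAP1B-BODIPY-GDP and 50 uM GDP; compounds tested as a concentration-titration series (qHTS). Loss of Rap1-bound BODIPY-GDP fluorescence read at 480/540 nm; data normalized to 6.5 mM cAMP.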
A number is an active result; ! = a repeat was not active. A selection: hits, their analogues and other compounds. The true share with any hit is near 1.2%. Calls come from the whole dose curve; as a rule, active = well fitted curve in the direction sought with a large enough effect; inconclusive = small, poorly fitted or top-dose-only effect, or another doubt; inactive = no such curve, though single readings can be large; an effect the other way counts as inactive or inconclusive.

Results for CCCCn1c(NS(=O)(=O)c2ccc(C)cc2)c(S(=O)(=O)c2ccccc2)c2nc3ccccc3nc21 ?
USP1 inh: 28µM; EPAC1 agonist: inactive; EPAC2 antag: inactive; EPAC1 antagonist: inconclusive; VDR inhibitor: inconclusive; EPAC2 agonist: inactive

How did CCC(CO)Oc1cc(NCc2ccccc2)c2ncn(C(C)C)c2c1 (stereo unspecified) do in these assays?
USP1 inh: inconclusive; EPAC1 agonist: inactive; EPAC2 antag: inactive; EPAC1 antagonist: inactive; VDR inhibitor: inconclusive; EPAC2 agonist: inactive

Results for Cc1cccc(NC2=C(C#N)C(=O)NC3(CCCC3)S2)c1 ?
USP1 inh: inactive; EPAC1 agonist: inactive; EPAC2 antag: inactive; EPAC1 antagonist: inactive; VDR inhibitor: 20µM; EPAC2 agonist: inactive

What do the screens show for `Cc1cc(C(=O)Nc2ccon2)c(C)o1`?
USP1 inh: inactive; EPAC1 agonist: inactive; EPAC2 antag: inactive; EPAC1 antagonist: 50µM; VDR inhibitor: inactive; EPAC2 agonist: inactive

What do the screens show for `O=C1CC(c2nc3ccccc3n2Cc2c(F)cccc2Cl)CN1c1cccc(C(F)(F)F)c1` (stereo unspecified)?
USP1 inh: inconclusive; VDR inhibitor: inactive

How did CC[C@@H](C)[C@H](NS(=O)(=O)c1cccc2ccccc12)C(=O)N[C@H](C=O)Cc1c[nH]c2ccccc12 do in these assays?
VDR inhibitor: 32µM

How did COc1cc(/C=C2\SC(N)=NC2=O)ccc1OCC(=O)Nc1ccc(C)cc1 do in these assays?
USP1 inh: inactive; EPAC1 agonist: inactive; EPAC2 antag: inactive; EPAC1 antagonist: inactive; VDR inhibitor: inactive; EPAC2 agonist: inactive

How did Cc1cccc(S(=O)(=O)NC(=O)C2(C)CCN2C(=O)Cc2cc(F)ccc2F)c1 (stereo unspecified) do in these assays?
EPAC1 agonist: inactive; EPAC2 antag: inactive; EPAC1 antagonist: 100µM; EPAC2 agonist: inactive

Results for CC(C)O/C(=N/S(=O)(=O)c1ccc(Cl)cc1)c1ccccc1 ?
USP1 inh: inactive; EPAC1 agonist: inactive; EPAC2 antag: 50µM; EPAC1 antagonist: inactive; VDR inhibitor: inactive; EPAC2 agonist: inactive

How did O=C(Cn1cnc2scc(-c3cccc([N+](=O)[O-])c3)c2c1=O)NCc1ccco1 do in these assays?
USP1 inh: inactive; EPAC1 agonist: inactive; EPAC2 antag: inactive; EPAC1 antagonist: 56µM; VDR inhibitor: inactive; EPAC2 agonist: inactive

How did O=c1c2cccc(Cl)c2nc2n1Cc1ccccc1-2 do in these assays?
USP1 inh: inactive; EPAC1 agonist: inactive; EPAC2 antag: inactive; EPAC1 antagonist: inactive; VDR inhibitor: 79µM; EPAC2 agonist: inactive

What do the screens show for `CCN1C/C(=C/c2ccc(N3CCOCC3)cc2)C(=O)/C(=C/c2ccc(N3CCOCC3)cc2)C1`?
USP1 inh: inconclusive; EPAC1 agonist: 63µM; EPAC2 antag: inactive; EPAC1 antagonist: inactive; VDR inhibitor: inconclusive; EPAC2 agonist: 89µM

Results for CCCCCCCCCCCC1=C(O)C(=O)C=C(O)C1=O ?
USP1 inh: inconclusive; EPAC1 agonist: inactive; EPAC2 antag: inactive; EPAC1 antagonist: inconclusive; VDR inhibitor: inconclusive; EPAC2 agonist: inactive

What do the screens show for `Cc1noc(C)c1-c1nccc(Nc2ccc(F)cc2)n1`?
VDR inhibitor: inactive

What do the screens show for `N#CC(Sc1ccccn1)c1ccc(Cl)cc1Cl` (stereo unspecified)?
USP1 inh: inactive; EPAC1 agonist: inactive; EPAC2 antag: 25.1µM; EPAC1 antagonist: inactive; VDR inhibitor: inactive; EPAC2 agonist: inactive

Results for Cn1c(=O)c2[nH]c(Br)nc2n(C)c1=O ?
VDR inhibitor: inactive

What do the screens show for `CCc1cc2c(cc3c(=O)n(CC(=O)NC4CCCCC4)ncn32)s1`?
USP1 inh: inactive; VDR inhibitor: inactive

How did COCCn1c(=O)c(-c2cn(C)c3ccccc23)nc2cnc(Oc3cccc(Cl)c3)nc21 do in these assays?
VDR inhibitor: inactive

How did CC(C)(C)c1ccc(OCCSc2nc(-c3cccs3)nc3cc(=O)[nH]n23)cc1 do in these assays?
USP1 inh: inactive; VDR inhibitor: inactive

What do the screens show for `O=C(O)CSc1c2ccccc2cc2ccccc12`?
USP1 inh: inactive; EPAC1 agonist: inactive; EPAC2 antag: inactive; EPAC1 antagonist: inactive; VDR inhibitor: 70.8µM; EPAC2 agonist: inactive

What do the screens show for `COc1ccc(-c2ccc(C(C)=O)cc2)cc1C1C2C=CCCC2(C)C(=O)N1Cc1ccccc1` (stereo unspecified)?
VDR inhibitor: inactive

How did COc1ccc(-c2ccc(OC)c(C3C4C=CCCC4(C)C(=O)N3Cc3ccccc3)c2)cc1OC (stereo unspecified) do in these assays?
VDR inhibitor: inactive

What do the screens show for `CCOC(=O)/C=C/CCC/C=C/C(=O)c1ccccc1`?
VDR inhibitor: 8.91µM

What do the screens show for `COc1cc(C2NC(=O)C(C#N)=C(S)N2c2ccccc2)ccc1OC(C)C` (stereo unspecified)?
USP1 inh: inactive; EPAC1 agonist: inactive; EPAC2 antag: inactive; EPAC1 antagonist: inactive; VDR inhibitor: 35µM; EPAC2 agonist: inactive

Results for CN(C)C(=O)c1ccc(-c2ccc3ncnc(Nc4ccc(F)cc4)c3c2)cc1 ?
VDR inhibitor: inactive

How did CC(NC1=CC(=O)c2cccnc2C1=O)C(O)c1ccccc1 (stereo unspecified) do in these assays?
USP1 inh: 5.6µM; EPAC1 agonist: inactive; EPAC2 antag: inconclusive; EPAC1 antagonist: inconclusive; VDR inhibitor: inconclusive; EPAC2 agonist: inactive

What do the screens show for `COc1cc2nc(N(C)CCCNC(=O)[C@@H]3CCCO3)nc(N)c2cc1OC`?
VDR inhibitor: inactive

Results for Cc1cccc(OCCOc2ccccc2C=C(C#N)C#N)c1 ?
USP1 inh: inconclusive; EPAC1 agonist: inactive; EPAC2 antag: inactive; EPAC1 antagonist: inactive; VDR inhibitor: 50µM; EPAC2 agonist: inactive

How did Cn1c(=O)c(-c2ccc(Cl)cc2)nc2cnc(N3CCOCC3)nc21 do in these assays?
VDR inhibitor: inactive

Results for CC(C(=O)N(C)C1CCS(=O)(=O)C1)N1C(=O)/C(=C/c2ccc(F)cc2)SC1=S (stereo unspecified) ?
USP1 inh: inactive; EPAC1 agonist: inactive; EPAC2 antag: inactive; EPAC1 antagonist: inactive; VDR inhibitor: 79µM; EPAC2 agonist: inactive

What do the screens show for `Cc1ccc(-c2csc(Nc3ccc(C(=O)O)cc3)[n+]2Cc2ccccc2)cc1`?
USP1 inh: inactive; EPAC1 agonist: inactive; EPAC2 antag: inactive; EPAC1 antagonist: inactive; VDR inhibitor: inactive; EPAC2 agonist: inactive

How did CC1=NOC(=O)/C1=C\c1ccc(-c2ccc(Br)cc2C(=O)O)o1 do in these assays?
USP1 inh: inactive; EPAC1 agonist: inactive; EPAC2 antag: inactive; EPAC1 antagonist: inactive; VDR inhibitor: 79.4µM; EPAC2 agonist: inactive
